The sample as a whole holds a higher share of hits than the screen did.
Cycloheximide cs: counter-screen hit for Shiga toxin inhibitors, cycloheximide; actives 12% (n = 300,000); max response, %; cell reporter, cycloheximide protein synthesis inhibition counterscreen; in the data active = max response mostly above about 13%, no sharp cut-off; inactive = mostly below about 14%; note: read at 38.3 µM for the half of the compounds with a filed dose
Shiga toxin inh: blocks Shiga toxin action in Vero cells | Vero cells, Shiga toxin protein synthesis inhibition reporter | inhibition, % at 38.7 µM | actives 9.2% (n = 290,000); in the data active = inhibition mostly above about 28%, no sharp cut-off; inactive = mostly below about 43%
Giardia FBPA inh: Giardia lamblia aldolase inhibition; purified Giardia FBPA; Potency, µM (doses to about 59.6 µM), most hits filed as inhibitors; actives 0.71% (n = 290,000); note: nearly all actives have a fitted effect of over 55% in size
Target sequence (A8B2U2 whole entry, looked up): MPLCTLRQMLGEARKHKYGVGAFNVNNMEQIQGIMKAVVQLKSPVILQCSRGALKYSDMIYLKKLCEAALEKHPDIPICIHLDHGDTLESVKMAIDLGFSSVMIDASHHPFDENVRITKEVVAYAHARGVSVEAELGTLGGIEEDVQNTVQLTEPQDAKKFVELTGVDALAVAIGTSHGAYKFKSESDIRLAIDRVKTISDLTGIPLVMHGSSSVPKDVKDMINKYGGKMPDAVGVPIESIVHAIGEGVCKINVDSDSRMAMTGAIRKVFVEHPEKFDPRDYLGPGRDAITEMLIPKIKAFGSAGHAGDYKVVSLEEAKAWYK
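40 nM FBPA preincubated 10 min at RT with compound (up to 57.5 uM final), then substrate plus GAPDH/TPI/NAD/arsenate coupling and diaphorase/resazurin added. Fluorescence read after 20 min at RT, 525/598 nm.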
LmPK inhibitor: LmPK (Leishmania mexicana) enzyme inhibition; Q27686; actives 0.37% (n = 290,000); AID 1721; Potency, µM (titrated, usually from 57.5 µM), actives largely listed as inhibitors; purified LmPK, Kinase-Glo ATP luminescence, 1 h
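Pyruvate kinase activity monitored as ATP production (luciferase luminescence). Conditions: 0.1 nM enzyme, 0.5 mM PEP, 0.1 mM ADP, 1 h, RT; normalized against uninhibited and no-enzyme wells.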
Tb PYK inh: T. brucei pyruvate kinase inhibition; Q57TT1; TbPYK enzyme, Kinase-Glo Plus ATP luminescence, 45 min; Potency, µM (series often up to 76.8 µM), usual class: inhibitors; actives 0.12% (n = 410,000); note: nearly all actives have a fitted effect of over 50% in size
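Activity of T. brucei pyruvate kinase was followed by Kinase-Glo Plus luminescence after the enzyme reacted 45 min at room temperature with 130 uM ADP (final) and substrate. Test compounds were added before ADP at multiple concentrations.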
Sm TGR block: S. mansoni TGR enzyme inhibition | AID 485364 | actives 3% (n = 360,000) | Potency, µM (titrated, usually from 114 µM), most hits filed as inhibitors | Q962Y6 | purified TGR, DTNB reduction, TNB absorbance 405 nm; note: nearly all actives have a fitted effect of over 60% in size
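First, TGR (20 nM dispensed) and NADPH were mixed with compound. Second, a 15 min room-temperature incubation followed. Third, further NADPH and then DTNB were added to start the reaction. Finally, TNB absorbance was monitored kinetically.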
Hits are given with their value; 0 = inactive; ? = inconclusive; - = not tested or not shown; [ ] = another dose, or the depositor's remark. Unless noted, calls come from the whole dose curve; as a rule, active = well fitted curve in the direction sought with a large enough effect; inconclusive = small, poorly fitted or top-dose-only effect, or another doubt; inactive = no such curve, though single readings can be large; an effect the other way counts as inactive or inconclusive.

SMILES | Cycloheximide cs | Shiga toxin inh | Giardia FBPA inh | LmPK inhibitor | Tb PYK inh | Sm TGR block
Cc1ccc(NC(=O)CNC(=O)OCc2ccccc2)cc1C | 0 | 0 | 0 | 0 | 0 | 0.11µM
C=CCC(C)(O)C#Cc1ccccc1 (stereo not given) | - | - | 0 | - | - | -
CCCC(=O)Nc1nc(-c2ccccc2)ns1 | 86 | 28 | 0 | 0 | 0 | 0
Cn1c(SCC(=O)c2ccc3c(c2)Cc2ccccc2-3)nnc1-c1cccc(N)c1 | 19.9 | 0 | 0 | 0 | 0 | 0
COc1ccc(C(=O)NCCc2cn3ccccc3n2)cc1 | 0 | 43.1 | 0 | 0 | 0 | 0
CN(C)c1ccc(C2Nc3ccccc3C(=O)N2NS(C)(=O)=O)cc1 (stereo not given) | 15 | 0 | 0 | 0 | 0 | 0
COC(=O)C1=C(C)N(Cc2ccccc2)[C@]23O[C@](C(=O)OC)(C(=O)N2C1c1ccccc1)C(c1ccccc1)C3C(=O)c1ccccc1 (stereo not given in full) | - | - | 0[12.9 µM] | - | - | -
NC(=O)c1nc(-c2ccc(F)c(F)c2)nc2c1[nH]c(=O)n2-c1cccc(Cl)c1 | - | - | - | - | 0 | 0
COc1ccccc1/C=C/C(=O)Nc1cccnc1Cl | 30 | 51 | 0 | 0 | 0 | 0
CCc1ccc2[nH]c3nc(C)cc(C)c3c(=O)c2c1 | 21 | 0 | 0 | 0 | 0 | 0
CCN(CC)CCN1C(=O)C(O)=C(C(=O)c2cccs2)C1c1ccccn1 (stereo not given) | 20 | 0 | ? | 0 | 0 | ?
COCC(=O)Nc1ccc(C(C)C)cc1 | 37 | 110 | 0 | 0 | 0 | 0
O=C(COC(=O)c1ccco1)NCCNC(=O)COC(=O)c1ccco1 | 0 | 0 | - | 0 | 0 | 0
CCc1ccc(NC(=O)c2sccc2-n2cccc2)cc1 | 19.1 | 0 | 0 | 0 | 0 | 0
Cc1nc(COC(=O)c2ccc(CO)cc2)cs1 | 0 | 0 | 0 | 0 | 0 | 0
O=C(CCl)N(c1ccc(Cl)cc1)c1c[nH]c2ccccc12 | 0 | 0 | 0 | 0 | 0 | 0.71µM
COc1cc(CCN)c(OC)cc1Br | - | - | - | - | 0 | -
Cc1ccccc1NC1=C/C(=N\S(=O)(=O)c2cccs2)c2ccccc2C1=O | 0 | 0 | ? | ? | 0 | ?
Fc1ccc(CSc2nnc3ccccn23)c(Cl)c1 | 44.5 | 95.9 | 0 | 0 | 0 | 0
COc1ccc(N2CC(NC(=O)/C=C\c3ccc4c(c3)OCO4)CC2=O)cc1 (stereo not given) | - | - | - | - | 0 | 0
Cc1ccccc1OCC(=O)N/N=C/c1sc(=O)n(Cc2cccc(C(=O)O)c2)c1Cl | 0 | 0 | 0 | 0 | 0 | ?
Cc1nn(-c2ccccc2)c(C)c1C(=O)OCC(=O)Nc1ccc2c(c1)OCO2 | 0 | 0 | 0 | 0 | 0 | 0
Cc1cccc(-n2ncc3c(N(CCO)CCO)ncnc32)c1 | 27 | 65 | 0 | 0 | 0 | 0
COc1cc(C(=O)O)cc(OC)c1OC | - | - | - | - | 0 | -
COc1ccc(CC(=O)NCC2CCCN(Cc3cccc(SC)c3)C2)cc1 (stereo not given) | 0 | 0 | 0 | 0 | 0 | 0
SMILES | Cycloheximide cs | Shiga toxin inh | Giardia FBPA inh | LmPK inhibitor | Tb PYK inh | Sm TGR block
COc1ccc(CCCc2nc3ccccc3[nH]2)cc1 | 22 | 0 | 0 | 0 | 0 | 0
CCN(CC)C(=O)Cn1c(=O)n(-c2ccc(Cl)c(Cl)c2)c(=O)c2c(C)c(C(=O)N(CC)CC)sc21 | - | - | - | - | 0 | 0
COC(=O)c1ccccc1NC(=O)c1ccc2c(c1)CCN2S(=O)(=O)c1ccc(Cl)cc1 | - | - | - | - | 0 | 0
CC(=O)C(Sc1nccc(-c2cccs2)n1)C(C)=O | 0 | 0 | 18µM | 0 | 0 | 0
COC(C(=O)N/N=C(\C)c1ccc(C)cc1)c1ccccc1 (stereo not given) | 11 | 0 | 0 | 0 | 0 | 0
CCc1cc(CNC(=O)CCc2nnc(CCCc3ccccc3)o2)on1 | 57.9 | 78.6 | 0 | 0 | 0 | 0
CC(C)OC(=O)CSc1nc(N)c(C#N)c(-c2ccco2)c1C#N | 0 | 0 | ? | 0 | 0 | 40µM
CCSc1nnc(NC(=O)c2cccnc2Cl)s1 | 28 | 54 | 0 | 0 | 0 | ?
COc1ccc(/C=C/C(=O)N[C@@H](C)C(=O)O)cc1 | 0 | 0 | 0 | 0 | 0 | 0
NC(C(=O)O)C(O)c1ccc(O)c(O)c1 (stereo not given) | - | - | - | - | 0 | -
CCOc1ccc(-c2nc(SC(C(C)=O)C(=O)N(C)C)c3c(=O)n(C)c(=O)n(C)c3n2)cc1 (stereo not given) | - | - | - | - | 0 | 0
O=C(CSc1cn(CCNC(=O)c2ccccc2)c2ccccc12)NCc1ccco1 | 36 | 53 | 0 | 0 | 0 | 0
O=C(NC1C=CS(=O)(=O)C1)c1ccccc1 (stereo not given) | 0 | 0 | 0 | 0 | 0 | -
CC(C)Oc1cccc(C(=O)Nc2ccc3oc(-c4ccccc4)nc3c2)c1 | - | - | - | - | 0 | 0
CCC(C)(C)n1nnnc1C(c1cc2cc(C)cc(C)c2[nH]c1=O)N1CCCC1 (stereo not given) | 0 | 0 | 0 | 0 | 0 | 22.4µM
Cc1c(C(=O)OCC(C)C)[nH]c2c1C(=O)CC(c1ccco1)C2 (stereo not given) | 0 | 0 | 0 | 0 | 0 | ?
COc1ccccc1Nc1nnc(SCC(=O)NC(=O)Nc2ccc3c(c2)OCCO3)s1 | 0 | 0 | 0 | 0 | 0 | 0
CN(C)c1ccc(/C=N/N2C(=O)c3ccccc3C2=O)cc1 | 55.3 | 76.1 | 0 | ? | 0 | 0
O=C(Nc1oc2ccccc2c(=O)c1-c1ccccc1)c1ccco1 | - | - | - | - | 0 | -
Fc1cccc(CSc2nc3ncccc3[nH]2)c1 | 51.3 | 94.4 | 0 | 0 | 0 | 0
O=C(Oc1ccc(/C=N/NC(=O)c2ccccc2F)cc1)c1ccccc1 | 27 | 83 | 0 | 0 | 0 | 0
COc1ccc(S(=O)(=O)Nc2c(O)c3ccccc3oc2=O)cc1 | 14.8 | 69.0 | 0 | 0 | 0 | 0
CC(C)Oc1ccc(CNC(=O)c2ccc(NC(=O)N3CCSc4ncccc43)cc2)cc1 | - | - | - | - | 0[15.4 µM] | 0
CCCCN1C(=O)/C(=C/C=C2/CC(C)(C)CN2C)SC1=S | 30.5 | 0 | 0 | 0 | 0 | 0
CCOC(=O)c1cc2c(nc1N)CCCC2 | 0 | 0 | 0 | 0 | 0 | 0
SMILES | Cycloheximide cs | Shiga toxin inh | Giardia FBPA inh | LmPK inhibitor | Tb PYK inh | Sm TGR block
CC1CN(c2c(F)c(N)c3c(=O)c(C(=O)O)cn(C4CC4)c3c2F)CC(C)N1 (stereo not given) | 0 | 0 | 0 | - | 0 | -
COc1cccc(/C=C/C(=O)Nc2ccc3nc(N4CCN(C)CC4)cc(C)c3c2)c1OC | - | - | - | - | 0 | 0
Cc1cc(C)cc(NC(=O)C(Cc2ccccc2)NS(=O)(=O)c2ccc3c(c2)CCC(=O)N3)c1 (stereo not given) | - | - | - | - | 0 | 0
Cc1ccc(C)c(NC(=O)Cn2c(=O)oc3cc(S(=O)(=O)NCc4ccccc4)ccc32)c1 | - | - | - | - | 0 | 0
COc1ccc(-n2ncc3c(NC(C)(C)CO)ncnc32)cc1 | - | - | - | - | 0 | 0
COc1cccc(C2/C(=C(/O)c3cnn(-c4ccccc4)c3C)C(=O)C(=O)N2CCN(C)C)c1 (stereo not given) | 0 | 0 | 0 | 0 | 0 | 0
O=c1c2ccccc2nc(-c2ccccc2)n1Cc1ccc(Cl)cc1 | 0 | 0 | 0 | 0 | 0 | 0
